# Test results reported in PubChem BioAssay AID1907 (The Scripps Research Institute Molecular Screening Center, 2009).
# In all, about 1,900 compounds went through this assay and about 1,200 (63%) were called active. So high a share suggests a set chosen from earlier hits. Not all results are given here. Values without a mark were called inactive. Rule as the data show it: active = inhibition above about 22%; inactive = the rest.
# Assay: rat intestinal IEC-6 viability loss – cell-based, luminescence, cytotoxicity control, confirmation (AID 1907);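 also: 0% = vehicle and 100% = reference cytotoxic drug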
# Conditions: IEC-6 rat intestinal epithelial viability, at 5 µM, hits give high values
row,Structure (SMILES),inhibition
1,Nc1c(C(=O)NCc2ccccc2)nnn1Cc1cccc(Cl)c1,22.8% (active)
2,CCCCCCCCn1c2c(c(=N)c3c1CCC3)CCCC2,49.4% (active)
3,COc1ccc(Nc2cc(=O)oc3ccccc23)cc1,49.1% (active)
4,CC(C)OC(=O)CN1C(=O)C(=O)c2ccccc21,9.06%
5,Cc1cccc(/C=N/NC(=O)CNc2cccc3ccccc23)n1,26.7% (active)
6,Cn1nccc1C(=O)NC1CCCc2c1cnn2-c1ccc(F)cc1F (stereo not given),23.2% (active)
7,CC(C)OCCCNc1ncnc2c1[nH]c1ccc(F)cc12,34.4% (active)
8,Cc1ccc(-c2csc(NC3OC(=O)c4ccccc43)n2)cc1 (stereo not given),28.3% (active)
9,CCOc1cc(/C=C/c2nc3ccccc3c(=O)[nH]2)cc(Br)c1OC,50.8% (active)
10,CCN1/C(=C/c2ccc3ccc(C)cc3[n+]2CC)Sc2ccccc21,39.8% (active)
11,COc1ccc(NC(=O)/C(Cl)=C(/Cl)S(=O)Cc2ccc(C)cc2)cn1 (stereo not given),89% (active)
12,O=C(NCCOc1cccnc1)c1ccc(OC2CCN(Cc3ccccn3)CC2)cc1,99.6% (active)
13,Cn1nccc1C(=O)NC1CCCc2c1cnn2-c1ccccc1F (stereo not given),7.23%
14,CC[C@H]1CN2CCc3cc(OC)c(OC)cc3[C@@H]2C[C@@H]1C[C@H]1NCCc2cc(OC)c(OC)cc21,97.2% (active)
15,Cc1ccc(-n2c(SCC(=O)Nc3ncc(Cl)cc3Cl)nc3ccccc32)cc1,44.1% (active)
16,COC(=O)Nc1nc2ccc(Sc3ccccc3)cc2[nH]1,53.4% (active)
17,Cn1cccc1/C=N/NC(=O)CNc1cccc2ccccc12,36.1% (active)
18,Cc1onc(NC(=O)c2ccc([N+](=O)[O-])o2)c1Br,-1.42%
19,C/C(=N\NC(=O)c1ccccc1F)c1ccccn1,67.3% (active)
20,COc1cccc(C(=O)Nc2ccc(N3CCCC3)cc2)c1,43.2% (active)
21,COc1ccc(CNS(=O)(=O)c2cc(-c3cc(C)no3)ccc2C(C)C)cc1,51.7% (active)
22,CCCC1=Nc2cc(C(=O)NCc3ccco3)ccc2Sc2ccccc21,58.2% (active)
23,COc1ccc(C2=NOC(C(=O)NCc3ccco3)C2)cc1OC (stereo not given),39.3% (active)
24,CCCOC(=O)c1[nH]c2c(c1C)C(=O)CC(c1cccs1)C2 (stereo not given),57.1% (active)
25,CCOc1cc(C(=O)N2CCc3cc(OC)c(OC)cc3C2)ccc1OC(F)F,60.2% (active)
